Laboratory results taken from PubChem BioAssay (EPA / NIEHS).
Calls of active or inactive are those of the source. How the source made its calls: active means hit-call score of the fitted dose curve at least 0.9, where 1 is the maximum; inactive means score below 0.9.

These compounds were tested on Vascular cell adhesion molecule 1 (VCAM1), VCAM1 (gene 7412) (assay: BSK_hDFCGF_VCAM1: BioMAP Diversity Plus: hDFCGF Assay for Vascular cell adhesion molecule 1 (VCAM1) Biomarker Activity (AID 2283065;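 on AC50: VCAM-1 protein level quantified by ELISA after 24 h chemical exposure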)). Settings: primary human foreskin fibroblasts; actives raise or lower the signal.
Outline: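 ELISA read-out of VCAM-1 on human skin fibroblasts, 24 h post-dose; gain or loss of signal fitted bidirectionally against DMSO baseline.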

Row | Structure (SMILES) | outcome | AC50
1 | CC[C@@H]1C[C@H](N(Cc2cc(C(F)(F)F)cc(C(F)(F)F)c2)C(C)=O)c2cc(C(F)(F)F)ccc2N1C(=O)OC(C)C | inactive | 
2 | CN(C[C@@H](CC[N+]12CCC(C3CCCCC3)(CC1)CC2)c1ccc(Cl)c(Cl)c1)C(=O)c1cc(C(F)(F)F)cc(C(F)(F)F)c1 |  | 7.41 µM (active)
3 | CC/C(=C(/CC)c1ccc(O)cc1)c1ccc(O)cc1 |  | 13.6 µM (active)
4 | Cc1cn([C@H]2C[C@H](N=[N+]=[N-])[C@@H](CO)O2)c(=O)[nH]c1=O | inactive | 
5 | CCCCCCCCCCCCO |  | 25.8 µM (active)
6 | O=C=NCCCCCCN=C=O | inactive | 
7 | CN1C(=O)CC[C@H]1c1cccnc1 | inactive | 
8 | O=C1O[C@H]([C@@H](O)CO)C(O)=C1O | inactive | 
9 | CCN(Cc1cccc(S(=O)(=O)O)c1)c1ccc(C(=C2C=CC(=[N+](CC)Cc3cccc(S(=O)(=O)O)c3)C=C2)c2ccccc2S(=O)(=O)[O-])cc1 | inactive | 
10 | CN1C(=O)N(c2ccccc2Br)Cc2cnc(Nc3ccc4c(c3)OCC(CO)O4)nc21 (configuration not stated) |  | 34.1 µM (active)
11 | CCN(Cc1cccnc1)C(=O)c1cccc(Cl)c1[C@]1(C)C(=O)N(Cc2ccc(OC)cc2OC)c2ccc(Cl)cc21 | inactive | 
12 | CCCC(=O)OCCC(C)C | inactive | 

What follows are compounds tested on Plasminogen activator inhibitor-1 (PAI1), SERPINE1 (gene 5054) (assay: BSK_hDFCGF_PAI1: BioMAP Diversity Plus: hDFCGF Assay for Plasminogen activator inhibitor-1 (PAI1) Biomarker Activity (AID 2283066)). Settings: primary human foreskin fibroblasts; actives raise or lower the signal.
Outline: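 ELISA readout of PAI-1 from primary human skin fibroblast cultures, 24 h after compound addition. Gain or loss of signal was fitted bidirectionally against DMSO baseline.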

Row | Structure (SMILES) | outcome | AC50
13 | CCO[Si](CCCNC(N)=O)(OCC)OCC | inactive | 
14 | CCCCCCCCOc1ccc(C(=O)c2ccccc2)c(O)c1 | inactive | 
15 | Cc1ncc(CO)c(CO)c1O | inactive | 
16 | CCCCCCCC[Si](OCC)(OCC)OCC | inactive | 
17 | COc1cccc([C@H](O)C2CCN(CCc3ccc(F)cc3)CC2)c1OC | inactive | 
18 | CCCCCCCCCCCC[N+](C)(C)C |  | 20 µM (active)
19 | CO[C@H]1/C=C/O[C@@]2(C)Oc3c(C)c(O)c4c(O)c(c(/C=N/N5CCN(C)CC5)c(O)c4c3C2=O)NC(=O)/C(C)=C\C=C\[C@H](C)[C@H](O)[C@@H](C)[C@@H](O)[C@@H](C)[C@H](OC(C)=O)[C@@H]1C | inactive | 
20 | Oc1ccc2ccccc2c1 | inactive | 
21 | CN(C)C(=O)C1(N2CCCCC2)CCN(CC[C@@]2(c3ccc(Cl)c(Cl)c3)CN(C(=O)c3ccccc3)CCO2)CC1 |  | 12.3 µM (active)
22 | Cc1c2ccccc2c(C)c2c1ccc1ccccc12 |  | 10.1 µM (active)
23 | O=C1CCC(C2CCCCC2)CC1 |  | 31.7 µM (active)
24 | Oc1ccccc1 | inactive | 
25 | CC[C@@H]1C[C@H](N(Cc2cc(C(F)(F)F)cc(C(F)(F)F)c2)C(C)=O)c2cc(C(F)(F)F)ccc2N1C(=O)OC(C)C | inactive | 
26 | Cc1cn([C@H]2C[C@H](N=[N+]=[N-])[C@@H](CO)O2)c(=O)[nH]c1=O | inactive | 
27 | O=C1O[C@H]([C@@H](O)CO)C(O)=C1O | inactive | 
28 | CN1C(=O)N(c2ccccc2Br)Cc2cnc(Nc3ccc4c(c3)OCC(CO)O4)nc21 (configuration not stated) |  | 3.21 µM (active)
29 | CCCC(=O)OCCC(C)C | inactive | 

What follows are compounds tested on Intercellular Adhesion Molecule 1 (ICAM1), ICAM1 (gene 3383) (assay: BSK_KF3CT_ICAM1: BioMAP Diversity Plus: KF3CT Assay for Intercellular Adhesion Molecule 1 (ICAM1) Biomarker Activity (AID 2283067)). Settings: primary human keratinocytes with fibroblasts; actives raise or lower the signal.
Outline: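 ELISA readout of ICAM-1; KF3CT human skin co-culture (keratinocytes + foreskin fibroblasts), 24 h post-dose; gain/loss fit vs DMSO baseline.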

Row | Structure (SMILES) | outcome | AC50
30 | CCO[Si](CCCNC(N)=O)(OCC)OCC | inactive | 
31 | CCCCCCCCOc1ccc(C(=O)c2ccccc2)c(O)c1 | inactive | 
32 | COc1cc(C(=O)NC2CCN(C)CC2)ccc1Nc1ncc2c(n1)N(C1CCCC1)CC(F)(F)C(=O)N2C |  | 18.6 µM (active)
33 | c1ccc2ccccc2c1 | inactive | 
34 | O=CCCCC=O |  | 33.6 µM (active)
35 | Cc1ncc(CO)c(CO)c1O | inactive | 
36 | CCCCCCCC[Si](OCC)(OCC)OCC | inactive | 
37 | CC(O)CC(C)(C)O (configuration not stated) | inactive | 
38 | Clc1ccccc1C(c1ccccc1)(c1ccccc1)n1ccnc1 |  | 11.5 µM (active)
39 | COc1cccc([C@H](O)C2CCN(CCc3ccc(F)cc3)CC2)c1OC | inactive | 
40 | CCCCCCCCCCCC[N+](C)(C)C | inactive | 
41 | Clc1cc(Cl)c2c(c1)N=C1CCCCCN1C2 | inactive | 
42 | CO[C@H]1/C=C/O[C@@]2(C)Oc3c(C)c(O)c4c(O)c(c(/C=N/N5CCN(C)CC5)c(O)c4c3C2=O)NC(=O)/C(C)=C\C=C\[C@H](C)[C@H](O)[C@@H](C)[C@@H](O)[C@@H](C)[C@H](OC(C)=O)[C@@H]1C | inactive | 
43 | Oc1ccc2ccccc2c1 | inactive | 
44 | CN(C)C(=O)C1(N2CCCCC2)CCN(CC[C@@]2(c3ccc(Cl)c(Cl)c3)CN(C(=O)c3ccccc3)CCO2)CC1 |  | 35.2 µM (active)
45 | CCN(CC)C(=O)c1cc(S(=O)(=O)Cc2ccccc2)c(N2CCC(c3ccccc3)CC2)cc1N(CC)CCN(C)C | inactive | 
46 | OC12N=C(c3ccccc3)SC1Cc1cc(Cl)ccc12 (configuration not stated) | inactive | 
47 | Cc1c2ccccc2c(C)c2c1ccc1ccccc12 | inactive | 
48 | Cc1cc(F)ccc1-c1cc(N2CC[C@@H](O)[C@H]2CO)ncc1N(C)C(=O)C(C)(C)c1cc(C(F)(F)F)cc(C(F)(F)F)c1 |  | 26.3 µM (active)

Row | Structure (SMILES) | outcome | AC50
49 | Cc1cc2c(cc1C(F)(F)F)N(C(=O)Nc1ccc(Oc3cccnc3C)nc1)CC2 | inactive | 
50 | CCCCCCCCOC(=O)c1cc(O)c(O)c(O)c1 |  | 29.2 µM (active)
51 | O=c1c(-c2ccc(O)cc2)coc2cc(O)cc(O)c12 | inactive | 
52 | O=C1CCC(C2CCCCC2)CC1 | inactive | 
53 | Oc1ccccc1 | inactive | 
54 | CC1(C)NC(=O)N(c2ccc([N+](=O)[O-])c(C(F)(F)F)c2)C1=O | inactive | 
55 | CN(C)c1ccc(C(=C2C=CC(=[N+](C)C)C=C2)c2ccc(N(C)C)cc2)cc1 |  | 10.8 µM (active)
56 | CC[C@@H]1C[C@H](N(Cc2cc(C(F)(F)F)cc(C(F)(F)F)c2)C(C)=O)c2cc(C(F)(F)F)ccc2N1C(=O)OC(C)C | inactive | 
57 | CN(C[C@@H](CC[N+]12CCC(C3CCCCC3)(CC1)CC2)c1ccc(Cl)c(Cl)c1)C(=O)c1cc(C(F)(F)F)cc(C(F)(F)F)c1 |  | 12.3 µM (active)
58 | CC/C(=C(/CC)c1ccc(O)cc1)c1ccc(O)cc1 |  | 31.8 µM (active)
59 | Cc1cn([C@H]2C[C@H](N=[N+]=[N-])[C@@H](CO)O2)c(=O)[nH]c1=O | inactive | 
60 | CCCCCCCCCCCCO |  | 32.7 µM (active)
61 | O=C=NCCCCCCN=C=O | inactive | 
62 | CN1C(=O)CC[C@H]1c1cccnc1 | inactive | 
63 | O=C1O[C@H]([C@@H](O)CO)C(O)=C1O | inactive | 
64 | CCN(Cc1cccc(S(=O)(=O)O)c1)c1ccc(C(=C2C=CC(=[N+](CC)Cc3cccc(S(=O)(=O)O)c3)C=C2)c2ccccc2S(=O)(=O)[O-])cc1 | inactive | 
65 | CN1C(=O)N(c2ccccc2Br)Cc2cnc(Nc3ccc4c(c3)OCC(CO)O4)nc21 (configuration not stated) | inactive | 
66 | CCN(Cc1cccnc1)C(=O)c1cccc(Cl)c1[C@]1(C)C(=O)N(Cc2ccc(OC)cc2OC)c2ccc(Cl)cc21 | inactive | 
67 | CCCC(=O)OCCC(C)C | inactive | 
